This is part of a sample that, as a whole, favours compounds with a hit. Of some 79,000 tested, about 15% had one in any assay. Rule as the data show it: active = growth inhibition above about 70%; inactive = the rest.
Assays:
[1] = NCI Yeast Anticancer Drug Screen. Data for the rad50 strain (AID 155);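 also: 0% = growth of vehicle-only cultures of the same strain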; settings: S. cerevisiae rad50 strain growth inhibition; at 50.0 µM; hits give high values
How it was run: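 Inhibition values express reduced yeast growth in compound-treated cultures relative to vehicle-treated controls.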

[2] = NCI Yeast Anticancer Drug Screen. Data for the mec2-1 strain (AID 157); settings: S. cerevisiae mec2-1 strain, at 50.0 µM, hits give high values
How it was run: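 Using mec2-1 yeast: add compound, measure growth, express inhibition versus vehicle-treated cultures.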

[3] = NCI Yeast Anticancer Drug Screen. Data for the sgs1 mgt1 strain (AID 161);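 also: 0% = growth of cultures given vehicle only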; settings: S. cerevisiae sgs1 mgt1 strain, at 50.0 µM, hits give high values
How it was run: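 Growth of a repair-deficient yeast mutant was monitored after compound treatment and expressed as inhibition relative to vehicle-treated cultures.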

[4] = NCI Yeast Anticancer Drug Screen. Data for the cln2 rad14 strain (AID 165);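 also: 0% = growth equal to vehicle treated cultures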; settings: S. cerevisiae cln2 rad14 strain, at 50.0 µM, hits give high values
How it was run: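 Yeast strain cln2 rad14, bearing defects in cell cycle control and DNA repair, serves as the test system; values reflect growth inhibition compared with vehicle.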

[5] = NCI Yeast Anticancer Drug Screen. Data for the bub3 strain (AID 167); settings: S. cerevisiae bub3 mutant strain, at 50.0 µM, hits give high values
How it was run: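 Steps: expose the mutant yeast strain to compound; grow alongside vehicle-treated cultures; measure growth; express inhibition against the vehicle cultures.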

[6] = NCI Yeast Anticancer Drug Screen. Data for the mlh1 rad18 strain (AID 175); settings: S. cerevisiae mlh1 rad18 strain growth inhibition; at 50.0 µM; hits give high values
How it was run: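 Steps: expose repair-defective yeast to compound; measure growth; express inhibition against vehicle-treated controls.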

Measured: growth inhibition

COC1OC(CO)C(O)C(O)C1Br (stereo unspecified)
inactive: [1] 19.8% | [2] 13.9% | [3] 13% | [4] 31.7% | [5] 23.8% | [6] 21.2%

CC(C)C1CC(N(C)C)=CC(=O)N1 (stereo unspecified)
inactive: [1] -41.5% | [2] 5.95% | [3] 2.75% | [4] -14.4% | [5] 10.8% | [6] 10.9%

CCN(Cc1ccc(C(=O)OC)cc1)c1cccc(NC(C)=O)c1
inactive: [1] 33.5% | [2] 6.7% | [3] 29.9% | [4] -9.7% | [5] 20.3% | [6] 34%

COC(=O)C(Cc1nc2ccc(Cl)cc2[nH]c1=O)/C(=N/O)C(=O)Nc1cccc(Cl)c1C (stereo unspecified)
inactive: [1] 22.6% | [2] 0.95% | [3] 0.85% | [4] -40.9% | [5] 0.3% | [6] -4.55%

Cc1cc(O)c(C(c2ccc(C#N)cc2)c2c(O)cc(C)[nH]c2=O)c(=O)[nH]1
inactive: [1] -1.05% | [2] -31.9% | [3] 1.95% | [4] -6.2% | [5] 4.6% | [6] -6.35%

N#Cc1c2c(c(=O)n3c1[nH]c1ccccc13)CCC2
inactive: [1] -23.9% | [2] 11.4% | [3] -15.6% | [4] -3.25% | [5] -1.6% | [6] -8.2%

CC(C)(C)CP(=S)(CCP(CCP(=S)(CC(C)(C)C)CC(C)(C)C)CCP(=S)(CC(C)(C)C)CC(C)(C)C)CC(C)(C)C
inactive: [1] -0.75% | [2] -14.6% | [3] -18% | [4] 9.6% | [5] 0.65% | [6] -16.1%

Cc1ccccc1Nc1n[nH]c(=O)n1-c1ccccc1C
inactive: [1] 4.05% | [2] 6.65% | [3] 1.75% | [4] -12.5% | [5] 1.15% | [6] 2.9%

CC1CCCCN1Cc1ccccc1COC(=O)c1ccc([N+](=O)[O-])cc1 (stereo unspecified)
inactive: [1] 10.6% | [2] -5.05% | [3] 4.8% | [4] -29.1% | [5] 4.05% | [6] 18.6%

O=Cc1cccc(/C=N/Nc2nnc(N/N=C/c3cccc(C=O)c3)c3ccccc23)c1
inactive: [1] 30.6% | [2] 26.5% | [3] 35.5% | [4] 33.1% | [5] -3.2% | [6] 17.1%

O=C1OCC2Cc3ccccc3C(c3ccccc3)=C12 (stereo unspecified)
inactive: [1] -3.85% | [2] -6.3% | [3] -1.3% | [4] -31.5% | [5] 11.3% | [6] -1%

CN(CC(=O)c1ccc(I)cc1)Cc1ccccc1
inactive: [1] 28.1% | [2] -1.25% | [3] 16.4% | [4] -5.9% | [5] 12.8% | [6] 45.7%

CC1=C(O)/C(=C/C(C)CCC/C(C)=C/C=C/C(C)CCCc2ccoc2)OC1=O (stereo unspecified)
inactive: [1] 3.05% | [2] -4.65% | [3] 2.9% | [4] 23.8% | [5] 7.45% | [6] 3.1%

CC(=O)Nc1ccc2cc(-c3ccc(Cl)cc3)c3nnnn3c2n1
inactive: [1] 14.3% | [2] 4.85% | [3] 25.8% | [4] -53.1% | [5] 0.9% | [6] 17.8%

CCCCC(CC)OC(=O)Cc1ccccc1 (stereo unspecified)
inactive: [1] 10.9% | [2] -4.25% | [3] 13.1% | [4] -6.5% | [5] -4.45% | [6] 16.5%

CN(CC(=O)O)Cc1oc(CO)cc(=O)c1O
inactive: [1] -9.45% | [2] -9.5% | [3] -6.1% | [4] -37.5% | [5] -40% | [6] -14.3%

CC1(C(=O)N2c3ccccc3C=CC2C#N)CC2C=CC1C2 (stereo unspecified)
inactive: [1] -19.9% | [2] 4.6% | [3] 1.9% | [4] 7.6% | [5] -2.4% | [6] -15.9%

Cc1cccc(C)c1OC(=O)/C=C/c1ccccc1
inactive: [1] 31.3% | [2] -10.5% | [3] 33% | [4] -11.2% | [5] -11.8% | [6] 1.05%

Nc1nc2c(c(-c3nc(N)nc4c3CCC4)n1)CCC2
inactive: [1] 9.7% | [2] 15.4% | [3] 11.6% | [4] 7% | [5] -1.75% | [6] 10.8%

CCCCOC(=O)CNC(=O)c1ccc(C)c(OCc2ccccc2)c1[N+](=O)[O-]
inactive: [1] 0.5% | [2] -6.1% | [3] 6.1% | [4] -19.6% | [5] 20.9% | [6] -17.6%

CN(NC(=O)CCCl)C1=NCCCCN1
inactive: [1] -6.6% | [2] -17.9% | [3] -4.95% | [4] 43.5% | [5] -0.5% | [6] 19.4%

CCC/C=C/c1cc2c(cc1O)CC[C@@H]1[C@@H]2CC[C@]2(C)[C@@H](O)CC[C@@H]12
inactive: [1] 19.2% | [2] 16.4% | [3] 45.6% | [4] 35.4% | [5] 41.3% | [6] 23.9%

O=C(COc1cc(Cl)ccc1Cl)NCc1ccc(Cl)cc1
inactive: [1] 15.2% | [2] 2.1% | [3] 12.6% | [4] 10.1% | [5] 34.1% | [6] 14.8%

CC(=O)NCc1cccc[n+]1[O-]
inactive: [1] 14.8% | [2] -12% | [3] -3.8% | [4] -59.3% | [5] -6.85% | [6] -7.2%

Nc1ncnc2c1ncn2-c1ccc(N(CCO)CCO)cc1
inactive: [1] 5.5% | [2] -12.3% | [3] -1.15% | [4] -30.2% | [5] -9.45% | [6] 8.35%

CCOC(=O)c1c(Nc2ccc(OC)cc2)n[nH]c1C
inactive: [1] -7.85% | [2] -34.3% | [3] 15.6% | [4] 9.6% | [5] 8.65% | [6] -8.65%

NC(=S)NCc1ccccc1C(O)c1ccccc1 (stereo unspecified)
inactive: [1] 18.8% | [2] 13.8% | [3] -0.75% | [4] 18.3% | [5] 18.5% | [6] 21.2%

CN=C(N)NC
inactive: [1] -0.1% | [2] 2.45% | [3] 15.1% | [4] 24.1% | [5] 8.55% | [6] 20.1%

O=C(O)CC1CC2CC(=O)C1C2 (stereo unspecified)
inactive: [1] -28.1% | [2] -30.7% | [3] -14.7% | [4] -1.2% | [5] -23.6% | [6] 12.2%

CCCCOC(=O)OCCOCCOC(=O)OC(C)C(=O)OCCCC (stereo unspecified)
inactive: [1] -16.9% | [2] -22.4% | [3] -10.2% | [4] -21.3% | [5] 1.7% | [6] 10.8%

Nc1cc(=O)[nH]c(=S)n1-c1ccccc1
inactive: [1] -7% | [2] 2.5% | [3] -12.2% | [4] -16.1% | [5] -2.5% | [6] -9.65%

COc1ccccc1N/C(=C\C(=O)C(=O)NC12CC3CC(CC(C3)C1)C2)c1ccccc1
inactive: [1] 11.4% | [2] 2.55% | [3] 8.65% | [4] 2.25% | [5] 3.75% | [6] 14.2%

CCCCCCCCCCCCCCCc1c(NC(C)(CC)[P+](=O)O)c(=O)n(C)n1C (stereo unspecified)
inactive: [1] -41.5% | [2] -32.5% | [3] -7.45% | [4] -29.9% | [5] -12.2% | [6] -18.8%

CC(=O)Nc1nc2ncc(CN(C(C)=O)c3ccc(C(=O)O)cc3)nc2c(=O)[nH]1
inactive: [1] -19.3% | [2] -8.6% | [3] -38.1% | [4] -8.65% | [5] -21.1% | [6] -10.2%

CC(C)C(=NNC(N)=O)C(C)C
inactive: [1] 2.1% | [2] 2.2% | [3] -1.35% | [4] -3.7% | [5] -6.95% | [6] -8.4%

COC(=O)[C@]12CCC(C)[C@H](C)[C@H]1C1=CCC3[C@@]4(C)CC[C@H](OC(C)=O)C(C)(C)C4CC[C@@]3(C)C1(C)C(O)C2 (stereo partly specified)
inactive: [1] 23.1% | [2] -22.5% | [3] -8.45% | [4] 8.5% | [5] -0.4% | [6] 21.9%

Cc1cc(O)c(C(c2ccc3c(c2)OCO3)c2c(O)cc(C)[nH]c2=O)c(=O)[nH]1
inactive: [1] 31.1% | [2] 17.2% | [3] -4.35% | [4] -1.1% | [5] 0% | [6] -34%

c1ccc2c(c1)N=C(NNC1=Nc3ccccc3SC1)CS2
inactive: [1] 2.35% | [2] -2.85% | [3] 2.4% | [4] -0.55% | [5] 1.25% | [6] 0.65%

COc1ccc(C#N)c(-c2ccccc2)c1
inactive: [1] -11.2% | [2] -13.2% | [3] 17.5% | [4] 3.05% | [5] -6.25% | [6] -12.3%

CCOc1ccc(NS(=O)(=O)c2ccc(F)cc2)cc1
inactive: [1] -27.4% | [2] -21.3% | [3] -26.9% | [4] -6.2% | [5] -24.1% | [6] 3.05%

OC1CC2CCCC2CC1O (stereo unspecified)
inactive: [1] -9.45% | [2] -29.7% | [3] -6.95% | [4] 6.35% | [5] -9.65% | [6] -0.75%
